{"source": "PubChem BioAssay (Tox21)", "note": "Results filed as inconclusive are left out. A number with no mark means an inactive call. Calls of active or inactive are those of the source. Calls follow the shape of the dose curve; as a rule, active = well fitted activation curve with a large enough effect in the repeat runs; inconclusive = weak or mixed curves; inactive = flat fitted curve, though single readings scatter. % is scaled to controls: 0 for no effect and ±100 for the full control effect; potency is read from the fitted curve at half-maximal effect.", "data": [{"assay": "A CellTox Green Cytotoxicity Assay to monitor cytotoxicity in HepG2 cells - 16 hour (AID 1224876); also: nearly all actives have a fitted effect of over 45% in size", "conditions": "CellTox Green fluorescence; series mostly up to 76.8 µM; cytotoxicity increase: at the top concentration", "excerpt": "National Center for Advancing Translational Sciences [NCATS]\nNIH Chemical Genomics Center [NCGC]\nU.S. Environmental Protection Agency [EPA]\nNational Institutes of Environmental Health Sciences [NIEHS]\nNational Toxicology Program [NTP]\nCell-based models are critical for drug discovery. Determining the natural cytotoxic effects resulting from test compounds is an essential research activity. A CellTox Green Cytotoxicity Assay to monitor cytotoxicity in real time of continues cell culture during 40 hours of the compound treatment was used to screen Tox21 10K library compounds in HepG2 cells. CellTox Green Cytotoxicity Assay is a nonlytic, homogeneous, biofluorescent method to measure cytotoxicity in cell culture after experimental manipulation. The assay system uses a proprietary asymmetric cyanine dye that is excluded from viable cells but preferentially stains the dead cell's DNA. […] Viable cells produce no appreciable increases in fluorescence. Therefore, the fluorescence signal produced by the binding interaction with dead cell DNA is proportional to cytotoxicity.\nThe mixture of HepG2 cell suspension and reagents were dispensed at 600cells/6 ul/well in 1536-well tissue culture treated black solid bottom plates using a Multidrop dispenser. After the assay plates were incubated at a 37 C/5% CO2 incubator for 5 hours, 23 nL of compounds dissolved in DMSO, positive and negative controls was transferred to the assay plate by a pintool work station. The plates were incubated at 37 C for 40 hours. The fluorescence intensity were measured at 0h, 8h, 16h, 24h, 32h and 40h time points using ViewLux plate reader during compound treatment.", "values": [{"smiles": "O=C1NC(=O)c2cc([N+](=O)[O-])ccc21", "cytotoxicity increase": "12.8%"}, {"smiles": "CC(=O)OCCN(CCOC(C)=O)c1ccc(N=Nc2ccc([N+](=O)[O-])cc2C#N)cc1", "cytotoxicity increase": "-26.3%"}, {"smiles": "O=C(O)CCc1nc(-c2ccccc2)c(-c2ccccc2)o1", "cytotoxicity increase": "-7.24% [at 35.3 µM]"}, {"smiles": "CC(=O)Oc1ccc([N+](=O)[O-])cc1CCl", "cytotoxicity increase": "-0.868%"}, {"smiles": "CCCCCCCCCCCCCCN(CCO)CCO", "Potency": "49 µM (active)"}, {"smiles": "C=CC(C)(CCC=C(C)C)OC(=O)CC(C)C", "note": "(stereo not given)", "cytotoxicity increase": "0.751%"}, {"smiles": "C=C1C[C@@]23CC[C@H]4[C@@](C)(CCC[C@@]4(C)C(=O)O[C@@H]4O[C@H](CO)[C@@H](O)[C@H](O)[C@H]4O)[C@@H]2CC[C@]1(O[C@@H]1O[C@H](CO)[C@@H](O)[C@H](O[C@@H]2O[C@H](CO)[C@@H](O)[C@H](O)[C@H]2O)[C@H]1O[C@@H]1O[C@H](CO)[C@@H](O)[C@H](O)[C@H]1O)C3", "cytotoxicity increase": "0.677%"}, {"smiles": "CC(C)C=O", "cytotoxicity increase": "-4.83%"}, {"smiles": "CC1CC(OC(=O)C(O)c2ccccc2)CC(C)(C)N1C", "note": "(stereo not given)", "cytotoxicity increase": "-21% [at 35.3 µM]"}, {"smiles": "CCCCN(CCN(CCCC)C(=O)N1CCOCC1)C(=O)N1CCOCC1", "cytotoxicity increase": "17.9% [at 35.3 µM]"}, {"smiles": "CCOC(=O)C1=C(C)NC(C)=C(C(=O)OC)C1c1cccc(Cl)c1Cl", "note": "(stereo not given)", "cytotoxicity increase": "3.91% [at 35.3 µM]"}, {"smiles": "CCC(OCCCOC)OC(C)=O", "note": "(stereo not given)", "cytotoxicity increase": "-1.14%"}, {"smiles": "O=C=Nc1ccc(Cl)c(Cl)c1", "cytotoxicity increase": "-6.16%"}, {"smiles": "CC(C)c1nc(CN(C)C(=O)N[C@H](C(=O)N[C@@H](Cc2ccccc2)C[C@H](O)[C@H](Cc2ccccc2)NC(=O)OCc2cncs2)C(C)C)cs1", "cytotoxicity increase": "14.8% [at 35.3 µM]"}, {"smiles": "FC(F)(F)c1ccccc1Cl", "cytotoxicity increase": "-7.63%"}, {"smiles": "CC[C@]1(O)C[C@H]2CN(CCc3c([nH]c4ccccc34)[C@@](C(=O)OC)(c3cc4c(cc3OC)N(C=O)[C@H]3[C@@](O)(C(=O)OC)[C@H](OC(C)=O)[C@]5(CC)C=CCN6CC[C@]43[C@@H]65)C2)C1", "cytotoxicity increase": "16.3% [at 35.3 µM]"}, {"smiles": "O=C(Cn1ccnc1[N+](=O)[O-])NCCO", "cytotoxicity increase": "-8.95% [at 35.3 µM]"}, {"smiles": "c1ccc(C[n+]2cccc3ccccc32)cc1", "cytotoxicity increase": "-3.83%"}, {"smiles": "OC[C@H]1O[C@@H](n2cnc3c(=S)nc[nH]c32)[C@H](O)[C@@H]1O", "cytotoxicity increase": "0.0508% [at 35.3 µM]"}, {"smiles": "CC(C)Nc1cccnc1N1CCN(C(=O)c2cc3cc(NS(C)(=O)=O)ccc3[nH]2)CC1", "cytotoxicity increase": "7.39% [at 35.3 µM]"}, {"smiles": "CC(=O)N/N=C/c1ccc([N+](=O)[O-])o1", "cytotoxicity increase": "-3% [at 35.3 µM]"}, {"smiles": "CCC(=O)OC", "cytotoxicity increase": "6.18%"}, {"smiles": "CCCCC(CC)CN", "note": "(stereo not given)", "cytotoxicity increase": "12.3%"}, {"smiles": "O=C(O)c1cccc(-c2noc(-c3ccccc3F)n2)c1", "cytotoxicity increase": "2.78% [at 35.3 µM]"}, {"smiles": "CC(=O)Nc1ccc(C)cc1C", "cytotoxicity increase": "1.16%"}, {"smiles": "CC(CCC(=O)O)C(=O)O", "note": "(stereo not given)", "cytotoxicity increase": "5.49%"}, {"smiles": "C1C[C@@H]2[C@H]3CC[C@H](C3)[C@@H]2C1", "cytotoxicity increase": "-1.04%"}, {"smiles": "CCC=CC#N", "cytotoxicity increase": "2.85%"}, {"smiles": "CCOC(=O)c1ccccc1C(=C1C=C(Br)C(=O)C(Br)=C1)c1cc(Br)c(O)c(Br)c1", "cytotoxicity increase": "-0.631% [at 35.3 µM]"}, {"smiles": "OC(CCN1CCCC1)(c1ccccc1)C1CCCCC1", "note": "(stereo not given)", "cytotoxicity increase": "-0.209% [at 35.3 µM]"}, {"smiles": "COc1ccc(OC(=O)N(CC(=O)O)Cc2ccc(OCCc3nc(-c4ccccc4)oc3C)cc2)cc1", "cytotoxicity increase": "-1.79% [at 35.3 µM]"}, {"smiles": "NCCNCCO", "cytotoxicity increase": "10.1%"}, {"smiles": "C=C(C)C(=O)OCCCCCCCCCCCCC", "cytotoxicity increase": "0.458%"}, {"smiles": "Cc1ccc2c(Br)cc(Br)c(O)c2n1", "cytotoxicity increase": "-6.51% [at 35.3 µM]"}, {"smiles": "NNC(=O)CP(=O)(c1ccccc1)c1ccccc1", "cytotoxicity increase": "-14.5% [at 35.3 µM]"}, {"smiles": "C[C@H]1c2cccc(O)c2C(O)=C2C(=O)[C@]3(O)C(O)=C(C(N)=O)C(=O)[C@@H](N(C)C)[C@@H]3[C@@H](O)[C@@H]21", "cytotoxicity increase": "2.63% [at 35.3 µM]"}, {"smiles": "CCOC(=O)OC(C)OC(=O)[C@@H]1N2C(=O)[C@@H](NC(=O)[C@H](N)c3ccccc3)[C@H]2SC1(C)C", "note": "(stereo not given in full)", "cytotoxicity increase": "3.21% [at 35.3 µM]"}, {"smiles": "CCOc1ccccc1O[C@H](c1ccccc1)[C@H]1CNCCO1", "cytotoxicity increase": "14.9% [at 35.3 µM]"}, {"smiles": "CCCC(=O)C(=O)O", "cytotoxicity increase": "-7.87%"}, {"smiles": "COc1ccccc1NC(=O)c1cc2ccccc2cc1O", "cytotoxicity increase": "12.1%"}]}]}
